From PubChem BioAssay
Active and inactive are the calls of the source.

Experiments:
[1] = small molecules captured by biotinylated probe aFSTL3 – biochemical, small-molecule microarray, fluorescence 635/667, stem cell growth factor project, primary screen (AID 1064); conditions: higher = more signal;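 further: measures binding of the biotinylated anti-FSTL3 antibody to printed compounds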
[2] = binders from COS7 lysate, DM2A8 probe, primary screen, torsin A project, cell lysate, small-molecule microarray, fluorescence 635/667 (AID 1065); conditions: higher = more signal, COS7 lysate expressing mutant human TOR1A
[3] = small molecules captured by biotinylated probe aFGF2 – biochemical, small-molecule microarray, fluorescence 635/667, stem cell growth factor project, primary screen (AID 1067); conditions: higher = more signal;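 further: measures binding of biotinylated aFGF2 protein to printed compounds on slides; z-score merges feature fluorescence and signal-to-noise across triplicate slides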
[4] = small molecules captured by biotinylated probe aFGF10 – biochemical, small-molecule microarray, fluorescence 635/667, stem cell growth factor project, primary screen (AID 1071); conditions: higher = more signal;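 further: score merges 667 nm spot intensity and signal to noise from triplicate slides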
[5] = biological target: Neurogenic locus notch homolog protein 2 (Homo sapiens) (UniProt Q04721); assay: small molecules binding Notch2 protein – biochemical, small-molecule microarray, 635 nm fluorescence, stem cell growth factors, primary screen (AID 1073); conditions: higher = more signal
[6] = biological target: Pro-neuregulin-1, membrane-bound isoform (Homo sapiens) (UniProt Q02297); assay: small molecules binding neuregulin-1 protein – biochemical, small-molecule microarray, fluorescence 635/667, psychiatric disease protein project, primary screen (AID 1075); conditions: NRG1 binding, 635 nm fluorescence, higher = more signal;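 further: score combines 667 nm spot fluorescence with signal to noise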
[7] = tested on: Neuregulin-1 EGF-like domain; assay: small molecules binding NRG1 EGF domain – biochemical, small-molecule microarray, 635 nm fluorescence, primary screen (AID 1081); conditions: higher = more signal;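 further: binding of the protein to compounds printed on small-molecule microarray slides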
[8] = FRG1 expression reporter modulators in myotubes – cell-based, C2C12 myotubes, firefly/Renilla luciferase, luminescence, FRG1 inhibition for FSHD, primary screen (AID 1084); conditions: FRG1 promoter luciferase, higher = more signal, called active from +8 up or from −8 down
[9] = small molecules captured by biotinylated probe aFST – biochemical, small-molecule microarray, fluorescence 635/667, stem cell growth factor project, primary screen (AID 1086); conditions: higher = more signal;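 further: score merges 667 nm fluorescence with signal-to-noise of each printed compound spot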
[10] = binders of probe aHhip on microarray, primary screen, stem cell growth factor project, biochemical, small-molecule microarray, fluorescence 635/667 (AID 1087); conditions: higher = more signal;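 further: score merges spot fluorescence at 667nm with spot signal to noise ratio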
[11] = tested on: PRMT1 (protein arginine N-methyltransferase 1); assay: small molecules binding arginine methyltransferase PRMT1 – biochemical, small-molecule microarray, 635 nm fluorescence, primary screen (AID 1088); conditions: higher = more signal;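 further: binding of Prmt1 protein to compounds spotted on small-molecule microarray slides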
[12] = growth effects on S. cerevisiae YJM789 – YJM789 clinical isolate, OD600, 24 h, basal, primary screen (AID 1089); conditions: higher = more signal, called active from +8 up or from −8 down;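 further: growth of clinical yeast isolate S. cerevisiae YJM 789 seeded 1000 cells per well; test concentration not given here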
[13] = S. pombe growth modifiers, basal conditions – strain 972, OD600, 24 h, no modulator, primary screen (AID 1090);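 further: basal condition with compound alone and no growth modifier present; test concentration not given here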; conditions: S. pombe 972 growth, higher = more signal, called active from +8 up or from −8 down
[14] = budding yeast growth modifiers under rapamycin – strain BY4716, OD600, 96 h, primary screen (AID 1091); further: test concentration not given here; conditions: S. cerevisiae BY4716 + rapamycin, higher = more signal, called active from +8 up or from −8 down
[15] = biological target: Torsin-1A-interacting protein 2 (Homo sapiens) (UniProt Q8NFQ8); assay: small molecules binding lysate-expressed LULL1 – cell lysate, human LULL1 lysate, 635/667 nm fluorescence, primary screen (AID 1092); conditions: small-molecule microarray, hLULL1 lysate binding, 635 nm fluorescence; higher = more signal;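 further: probe is lysate of COS7 cells overexpressing human LULL1; score merges per-feature 667 nm fluorescence with signal-to-noise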
[16] = optical density change of DRC41 E. coli – strain DRC41, OD650, 24 h, E. coli filamentation project, primary screen (AID 1093);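 further: MC1000 strain lacking acrAB efflux and sulA so SOS filamentation is blocked; test concentration not given here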; conditions: E. coli DRC41 growth, higher = more signal, called active from +8 up or from −8 down
[17] = probe aLefty2 binding to arrayed compounds – biochemical, biotinylated probe, 635/667 nm fluorescence, primary screen (AID 1094); conditions: small-molecule microarray, higher = more signal;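 further: score merges spot fluorescence near 667 nm with spot signal-to-noise ratio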
[18] = tested on: Noggin (protein binding on small-molecule microarray); assay: small molecules binding Noggin protein – biochemical, 635/667 nm fluorescence, primary screen (AID 1095); conditions: 635 nm fluorescence, higher = more signal;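 further: score merges 667 nm feature fluorescence with signal to noise over triplicate slides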
[19] = biological target: Neurogenic locus notch homolog protein 3 (Homo sapiens) (UniProt Q9UM47); assay: small molecules binding NOTCH3 protein – biochemical, 635/667 nm fluorescence, primary screen (AID 1096); conditions: small-molecule microarray, 635 nm fluorescence, higher = more signal
[20] = probe aEGFR binding to arrayed compounds – biochemical, biotinylated probe, 635/667 nm fluorescence, primary screen (AID 1097); conditions: small-molecule microarray, higher = more signal;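 further: probe is a biotinylated anti-EGFR antibody binding compounds printed on slides; score combines fluorescence near 667 nm and signal to noise of each spot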

Chain of Pro-neuregulin-1, membrane-bound isoform (Homo sapiens) (Q02297 whole entry, looked up, the tested form may be a part, canonical isoform): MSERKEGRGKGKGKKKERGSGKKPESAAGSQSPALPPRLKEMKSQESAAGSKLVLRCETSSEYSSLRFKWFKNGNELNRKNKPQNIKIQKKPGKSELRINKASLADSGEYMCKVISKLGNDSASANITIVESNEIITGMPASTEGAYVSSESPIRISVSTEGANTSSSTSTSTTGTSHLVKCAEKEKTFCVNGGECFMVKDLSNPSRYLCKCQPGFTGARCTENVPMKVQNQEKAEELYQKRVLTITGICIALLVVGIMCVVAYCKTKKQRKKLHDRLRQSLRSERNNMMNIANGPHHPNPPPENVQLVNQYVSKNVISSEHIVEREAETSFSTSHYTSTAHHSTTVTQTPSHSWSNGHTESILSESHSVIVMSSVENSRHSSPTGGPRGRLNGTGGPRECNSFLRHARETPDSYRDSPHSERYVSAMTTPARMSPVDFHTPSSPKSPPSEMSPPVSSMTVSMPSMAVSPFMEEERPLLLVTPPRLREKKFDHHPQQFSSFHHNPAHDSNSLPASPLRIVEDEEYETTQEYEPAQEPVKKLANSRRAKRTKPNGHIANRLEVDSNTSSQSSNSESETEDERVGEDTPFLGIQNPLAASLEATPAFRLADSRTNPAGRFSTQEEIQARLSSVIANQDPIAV
Chain of Neurogenic locus notch homolog protein 3 (Homo sapiens) (Q9UM47 whole entry, looked up): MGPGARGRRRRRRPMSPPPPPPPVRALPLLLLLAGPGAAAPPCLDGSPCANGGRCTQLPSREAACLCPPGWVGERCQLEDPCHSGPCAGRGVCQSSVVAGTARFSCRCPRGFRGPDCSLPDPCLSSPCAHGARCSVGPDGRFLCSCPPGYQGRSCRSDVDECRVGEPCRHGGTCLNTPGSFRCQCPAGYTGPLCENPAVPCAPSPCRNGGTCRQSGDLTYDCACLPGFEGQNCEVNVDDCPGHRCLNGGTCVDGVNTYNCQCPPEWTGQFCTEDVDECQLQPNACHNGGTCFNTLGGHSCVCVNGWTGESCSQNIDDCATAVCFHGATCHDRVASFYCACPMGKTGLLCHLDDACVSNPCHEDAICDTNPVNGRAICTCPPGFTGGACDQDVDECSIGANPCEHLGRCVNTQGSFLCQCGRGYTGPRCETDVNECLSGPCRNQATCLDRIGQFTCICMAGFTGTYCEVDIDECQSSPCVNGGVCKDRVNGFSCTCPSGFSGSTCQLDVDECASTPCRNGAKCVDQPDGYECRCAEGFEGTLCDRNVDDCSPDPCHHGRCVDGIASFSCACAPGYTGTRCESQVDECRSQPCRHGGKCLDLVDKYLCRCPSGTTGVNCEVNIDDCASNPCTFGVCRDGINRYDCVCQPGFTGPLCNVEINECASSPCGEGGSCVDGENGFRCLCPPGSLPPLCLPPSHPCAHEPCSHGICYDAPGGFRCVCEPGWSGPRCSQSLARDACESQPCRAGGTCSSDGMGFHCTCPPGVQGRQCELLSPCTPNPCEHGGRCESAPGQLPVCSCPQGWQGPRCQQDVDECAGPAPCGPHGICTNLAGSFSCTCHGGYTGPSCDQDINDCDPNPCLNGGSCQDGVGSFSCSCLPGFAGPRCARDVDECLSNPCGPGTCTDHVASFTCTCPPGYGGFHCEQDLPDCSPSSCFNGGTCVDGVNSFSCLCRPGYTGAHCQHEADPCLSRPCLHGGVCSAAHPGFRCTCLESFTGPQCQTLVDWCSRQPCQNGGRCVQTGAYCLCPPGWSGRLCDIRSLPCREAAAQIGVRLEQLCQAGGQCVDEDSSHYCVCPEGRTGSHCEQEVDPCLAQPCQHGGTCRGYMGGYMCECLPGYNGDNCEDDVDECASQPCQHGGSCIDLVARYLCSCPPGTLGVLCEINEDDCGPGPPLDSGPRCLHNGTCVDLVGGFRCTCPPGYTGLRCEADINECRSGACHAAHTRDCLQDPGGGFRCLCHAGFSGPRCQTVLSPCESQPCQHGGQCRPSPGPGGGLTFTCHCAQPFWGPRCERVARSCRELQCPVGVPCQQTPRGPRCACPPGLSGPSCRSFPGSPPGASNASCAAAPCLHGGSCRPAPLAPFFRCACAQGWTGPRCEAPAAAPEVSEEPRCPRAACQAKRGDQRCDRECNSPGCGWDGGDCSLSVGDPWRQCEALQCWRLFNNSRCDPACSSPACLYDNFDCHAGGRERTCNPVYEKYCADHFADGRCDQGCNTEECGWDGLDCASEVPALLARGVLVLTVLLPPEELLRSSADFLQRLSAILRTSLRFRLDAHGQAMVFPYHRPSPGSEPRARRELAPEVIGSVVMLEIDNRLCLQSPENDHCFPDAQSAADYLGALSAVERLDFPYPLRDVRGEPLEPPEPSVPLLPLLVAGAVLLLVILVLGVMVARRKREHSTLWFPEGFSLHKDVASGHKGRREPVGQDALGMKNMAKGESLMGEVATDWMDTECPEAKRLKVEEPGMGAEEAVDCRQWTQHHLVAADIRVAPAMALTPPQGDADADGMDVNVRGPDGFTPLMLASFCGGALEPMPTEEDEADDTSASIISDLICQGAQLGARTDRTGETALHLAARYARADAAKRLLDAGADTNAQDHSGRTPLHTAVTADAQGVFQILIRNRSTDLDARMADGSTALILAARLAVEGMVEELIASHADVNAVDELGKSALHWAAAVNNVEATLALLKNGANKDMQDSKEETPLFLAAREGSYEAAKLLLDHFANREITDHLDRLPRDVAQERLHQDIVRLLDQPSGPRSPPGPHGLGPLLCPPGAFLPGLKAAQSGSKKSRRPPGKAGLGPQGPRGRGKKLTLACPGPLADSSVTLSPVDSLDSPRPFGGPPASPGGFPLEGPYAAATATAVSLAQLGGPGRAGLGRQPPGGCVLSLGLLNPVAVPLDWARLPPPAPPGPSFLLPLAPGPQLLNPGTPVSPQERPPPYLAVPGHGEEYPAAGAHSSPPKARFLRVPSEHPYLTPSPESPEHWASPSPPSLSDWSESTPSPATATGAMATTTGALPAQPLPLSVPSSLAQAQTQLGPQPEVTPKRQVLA
Chain of Torsin-1A-interacting protein 2 (Homo sapiens) (Q8NFQ8 whole entry, looked up): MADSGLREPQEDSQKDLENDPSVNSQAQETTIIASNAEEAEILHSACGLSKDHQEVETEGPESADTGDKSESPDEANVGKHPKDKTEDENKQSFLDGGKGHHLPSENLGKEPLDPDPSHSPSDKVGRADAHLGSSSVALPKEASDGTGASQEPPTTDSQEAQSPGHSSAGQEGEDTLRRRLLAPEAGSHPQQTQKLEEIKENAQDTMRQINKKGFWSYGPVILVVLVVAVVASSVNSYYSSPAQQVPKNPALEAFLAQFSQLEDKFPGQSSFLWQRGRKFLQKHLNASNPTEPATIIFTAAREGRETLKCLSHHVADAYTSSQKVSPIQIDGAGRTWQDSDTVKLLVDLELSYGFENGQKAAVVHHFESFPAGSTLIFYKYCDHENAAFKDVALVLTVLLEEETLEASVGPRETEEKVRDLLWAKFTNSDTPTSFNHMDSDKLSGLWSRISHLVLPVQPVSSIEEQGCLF

SMILES | composite z-score [1] | composite z-score [2] | composite z-score [3] | composite z-score [4] | composite z-score [5] | composite z-score [6] | composite z-score [7] | z-score [8] | composite z-score [9] | composite z-score [10] | composite z-score [11] | z-score [12] | z-score [13] | z-score [14] | composite z-score [15] | z-score [16] | composite z-score [17] | composite z-score [18] | composite z-score [19] | composite z-score [20]
Cc1c(NC(=O)/C(C#N)=C/c2ccc(Cl)cc2)c(=O)n(-c2ccccc2)n1C | -0.268 | -0.113 | -0.0909 | 0.589 | 0.746 | 0.942 | 1.2 | -0.131 (inactive) | 0.52 | 0.0623 | 0.505 | -1.53 (inactive) | -1.57 (inactive) | -0.311 (inactive) | 1.55 | -0.155 (inactive) | -0.0657 | 0.532 | 0.992 | -0.153
CC(C)=CCN(C(=O)C#Cc1ccccc1)[C@H](CO)c1ccccc1 | -0.591 | 0.645 | -0.0692 | 0.118 | 0.248 | -0.141 | 0.283 | -5.11 (inactive) | 0.223 | -0.0994 | 0.95 | -0.577 (inactive) | -4.9 (inactive) | 36.4 (active) | 1.2 | 0.354 (inactive) | -0.116 | 0.69 | 0.829 | -0.0302
Cc1ccc(F)cc1S(=O)(=O)N[C@@H]1CCN(Cc2ccc3c(c2)OCO3)C1 | -0.125 | 0.267 | -0.135 | -0.0066 | -0.898 | -0.474 | -0.276 | -4.06 (inactive) | -0.264 | -0.0994 | -0.5 | 0.158 (inactive) | -2.41 (inactive) | 1.23 (inactive) | -0.539 | -1.4 (inactive) | -0.148 | 0.171 | -0.307 | -0.226
C=C(CCCC)/C(=C/C[C@H](OC(C)=O)c1cccc(OCCO)c1)c1cc(C(=O)OC)ccc1OC | 0.0336 | -0.325 | -0.0852 | -0.0418 | -0.393 | -0.578 | 0.131 | -0.502 (inactive) | -0.221 | -0.201 | 0.326 | 0.117 (inactive) | -0.602 (inactive) | -0.894 (inactive) | 0.628 | 1.01 (inactive) | -0.101 | 1.04 | 0.195 | -0.154
COC(=O)[C@@]1(Cc2ccc(F)cc2)[C@H]2c3cc(C(=O)N(C)C)n(CCO)c3C[C@H]2CN1C(=O)c1ccccc1 | 0.135 | -0.311 | 0.169 | 0.429 | 1.5 | 2.16 | 1.06 | -1.11 (inactive) | 0.433 | 0.218 | 0.0788 | -1.48 (inactive) | 0.766 (inactive) | -0.618 (inactive) | 2.89 | -0.28 (inactive) | 0.0423 | -0.515 | -0.562 | -0.0271
CCCC[C@H]1OB(O)C[C@H]2C1=C(COC)C[C@H]1C(=O)C=CC(=O)[C@H]12 | -0.54 | 0.007 | -0.0582 | 0.183 | 0.861 | -0.279 | -0.0265 | 0.254 (inactive) | 0.534 | 0.206 | 1.42 | 0.275 (inactive) | -1.56 (inactive) | -0.293 (inactive) | 0.117 | 0.898 (inactive) | -0.0798 | 0.747 | 0.936 | -0.071
CC(=O)n1cc(C(O)C2C=CC3C(=O)N(c4ccccc4)C(=O)C3N2Nc2ccccc2F)c2ccccc21 (stereo not given) | -0.146 | 0.25 | -0.0757 | -0.274 | 0.021 | 1.69 | 1.02 | 0.625 (inactive) | -0.346 | 0.0505 | 0.799 | -0.626 (inactive) | -0.169 (inactive) | -1.6 (inactive) | 2.51 | 1.01 (inactive) | -0.138 | -0.872 | -0.382 | -0.146
CN(C)C(=O)[C@]1(Cc2ccccc2CN=[N+]=[N-])N=C(c2ccc(OCCCO)cc2)O[C@@H]1c1ccccc1N=[N+]=[N-] | 0.168 | 0.142 | 0.117 | 0.41 | 1.49 | 1.85 | 1.22 | -1.04 (inactive) | 1.22 | -0.264 | 1.48 | -1.73 (inactive) | 0.498 (inactive) | 12.9 (active) | 3.43 | -0.0046 (inactive) | 0.0369 | 0.317 | 0.618 | 0.0427
CC(C)(C)OC(=O)CC[C@]1(C(N)=O)N=C(c2ccc(OCCCO)cc2)O[C@H]1c1ccccc1CN=[N+]=[N-] | 0.68 | 1.13 | 0.191 | 0.873 | 1.53 | 2.66 | 1.47 | 5.29 (inactive) | 0.441 | 0.0722 | 1.15 | 1.33 (inactive) | 0.835 (inactive) | 0.56 (inactive) | 3.62 | 0.528 (inactive) | 0.314 | 0.0447 | 1.08 | 0.306
CCCCC(O)C1C=CC2C(=O)NC(=O)C2N1Nc1ccc(Cl)cc1Cl (stereo not given) | 0.439 | -0.384 | 0.0127 | 0.612 | 0.866 | 1.3 | 1.09 | 0.0812 (inactive) | 0.691 | -0.27 | -0.338 | -25.2 (active) | -8.47 (active) | -1.58 (inactive) | 2.28 | -1.55 (inactive) | 0.259 | -0.314 | 0.303 | -0.0232
